According to PubChem BioAssay (NCATS):
Records with an inconclusive call do not appear. Calls of active or inactive are those of the source. Unless noted, the rule behind the calls is not given here.

How the values were obtained:
[1] = qHTS Assay for Identifying Gametocytocidal Compounds (AID 743244; active = well fitted curve in the direction sought with a large enough effect; an effect the other way counts as inactive or inconclusive;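 note: % is set by controls: 0 for no effect and ±100 for the full control effect; actives lower the fluorescent signal which means gametocytes are killed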); conditions: P. falciparum 3D7 stage III-V gametocytes, alamarBlue, 72 h; max response: stronger effect = lower value
Outline: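 In this qHTS viability screen, late-stage 3D7 gametocytes are incubated with compound for 72 h, then with alamarBlue for 24 h; reduced resorufin fluorescence marks killing.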

[2] = qHTS profiling for inhibitors of Plasmodium falciparum (3D7) proliferation (AID 743322);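 note: infected erythrocytes exposed to compound for 72 h before lysis; 100% = DMSO vehicle wells and 0% = 0.29 µM artemisinin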; conditions: P. falciparum 3D7 proliferation; at 28.7 µM (top of the series) unless noted
Outline: (§1)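 Erythrocytes infected with P. falciparum (0.3% parasitemia, 2.5% hematocrit) incubated with compounds 72 h at 37 C, 5% CO2. Lysis with saponin/Triton buffer containing SYBR Green I, overnight at room temperature in the dark; DNA fluorescence (485/535 nm) normalised to 0.29 uM artemisinin and DMSO.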

[3] = qHTS profiling for inhibitors of Plasmodium falciparum (DD2) proliferation (AID 743323); conditions: lower = more inhibition; at 28.7 µM (top of the series) unless noted
Outline: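 Parasite DNA quantified by SYBR Green fluorescence (ex 485, em 535 nm) after saponin/Triton lysis and overnight dark incubation. Cultures: 0.3% parasitemia, 2.5% hematocrit, 72 h, 37 C; data scaled between DMSO and 0.29 uM artemisinin.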

[4] = qHTS profiling for inhibitors of Plasmodium falciparum (HB3) proliferation (AID 743324; active = well fitted curve in the direction sought with a large enough effect; an effect the other way counts as inactive or inconclusive;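 note: 100% = DMSO vehicle wells and 0% = artemisinin-treated control wells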); conditions: Plasmodium falciparum HB3 blood-stage proliferation; at 28.7 µM (top of the series) unless noted
Outline: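 P. falciparum HB3 grown in erythrocytes (0.3% parasitemia, 2.5% hematocrit final) with compound for 72 h at 37 C, 5% CO2. Parasite DNA detected by SYBR Green after saponin/triton lysis overnight; normalized to 0.29 uM artemisinin and DMSO.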

[5] = qHTS profiling of the MIPE4 collection as inhibitors of Plasmodium falciparum (3D7) proliferation (AID 743344);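 note: scaled between DMSO vehicle wells and 0.29 µM artemisinin as full inhibition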; conditions: P. falciparum 3D7 in erythrocytes, SYBR Green DNA fluorescence, 72 h; at 28.5 µM (top of the series) unless noted
Outline: as §1

[6] = qHTS profiling of the MIPE4 collection as inhibitors of Plasmodium falciparum (DD2) proliferation (AID 743345); conditions: P. falciparum Dd2 in erythrocytes, SYBR Green DNA, 72 h; at 28.5 µM (top of the series) unless noted
Outline: as §1

[7] = qHTS profiling of the MIPE4 collection as inhibitors of Plasmodium falciparum (DD2) proliferation (Rep 2) (AID 743346); conditions: P. falciparum Dd2 in erythrocytes, SYBR Green DNA, 72 h; at 28.5 µM (top of the series) unless noted
Outline: as §1

[8] = qHTS profiling of the MIPE4 collection as inhibitors of Plasmodium falciparum (HB3) proliferation (AID 743347);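 note: plate controls were DMSO vehicle wells for no effect and artemisinin wells for full effect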; conditions: P. falciparum HB3 in erythrocytes, SYBR Green DNA, 72 h; at 28.5 µM (top of the series) unless noted
Outline: as §1

[9] = Cell Proliferation Assay Versus the ED40515 IL2 Dependent ATL cell lines (AID 1053195; calls by dose curve); conditions: ED40515 IL2-dependent ATL cells
Outline: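 IL2-dependent ED40515 ATL cells grown with IL2, 1000 cells/well in phenol red-free RPMI + 5% FBS, exposed 48 hours at 37C. Viability by CellTiter-Glo luminescence after 15 min at RT; 9.2 uM bortezomib as control.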

[10] = High-throughput drug toxicity screening in the BPDCN cell line Gen2.2 (AID 1224824); conditions: Gen2.2 BPDCN cells; at 45.8 µM (top of the series) unless noted;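 note: cells exposed to compounds for 48 h before reading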
Outline: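 Gen2.2 cells (500/well) in phenol red-free RPMI with 10% FBS were exposed to compounds for 48 h at 37 °C, 5% CO2. Viability was read by CellTiter-Glo luminescence and normalized to DMSO (100%) and 9.2 uM bortezomib (0%).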

[11] = High-throughput drug toxicity screening in the BPDCN cell line Cal-1 (AID 1224825); conditions: Cal-1 BPDCN cell viability, qHTS; at 45.8 µM (top of the series) unless noted
Outline: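 Cal-1 cells, 500 per well in phenol-red-free RPMI with 10% FBS, exposed to compounds for 48 hours at 37C, 5% CO2. Viability read by CellTiter-Glo luminescence; percent activity normalized to DMSO (100%) and 9.2 uM bortezomib final (0%).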

[12] = qHTS assay for measurement of the activity of small molecule inhibitors on Zika virus induced Caspase-3 activity in human iPSC derived neural progenitor cells (hNPCs) (AID 1224857; active = well fitted curve in the direction sought with a large enough effect; an effect the other way counts as inactive or inconclusive; note: % of control where 0% means no effect; nearly all actives have a fitted effect of over 65% in size)
Outline: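 In medium with heparin 2 ug/ml and cyclopamine 2 uM, hNPCs (350 cells/well) received compound for one hour and then Zika virus at 2 FFU/cell; caspase activity was measured by Caspase-Glo 3/7 luminescence 6 h post-infection.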

[13] = qHTS assay for measurement of the activity of small molecule inhibitors on Zika virus induced Caspase-3 activity in human astrocytoma cells (AID 1224859; active = well fitted curve in the direction sought with a large enough effect; an effect the other way counts as inactive or inconclusive;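 note: plate controls were ZIKV-infected untreated cells for no effect and uninfected cells for full effect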)
Outline: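 A cell-based luminescent caspase-3/7 assay used SNB-19 cells infected with ZIKV (2 FFU/cell) for 6 h following 1 h compound pretreatment.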

[14] = qHTS Screen of the MIPE 4.0 Collection Against Ewings Sarcoma (RDES) (AID 1259252; active = well fitted curve in the direction sought with a large enough effect; an effect the other way counts as inactive or inconclusive; note: nearly all actives have a fitted effect of over 35% in size; note: potency is the fitted concentration of half-maximal effect)
Outline: (§2)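 Viability screen: 48 h incubation at 37C, 95% humidity, 5% CO2 with serially titrated compound, followed by CellTiter-Glo readout.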

[15] = qHTS Screen of the MIPE 4.0 Collection Against Ewings Sarcoma (TC71) (AID 1259253; active = well fitted curve in the direction sought with a large enough effect; an effect the other way counts as inactive or inconclusive; note: potency is the fitted concentration of half-maximal effect; nearly all actives have a fitted effect of over 40% in size)
Outline: as §2

[16] = qHTS Screen of the MIPE 4.0 Collection Against Ewings Sarcoma (EW8) (AID 1259255; active = well fitted curve in the direction sought with a large enough effect; an effect the other way counts as inactive or inconclusive;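 note: 100% = DMSO-treated cells and 0% = medium-only wells without cells; nearly all actives have a fitted effect of over 35% in size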)
Outline: as §2

## O=C(Nc1cccnc1)N1CCC(Cc2cccc(Oc3ccc(C(F)(F)F)cn3)c2)CC1
[1]
  max response: -7.98% (inactive)
[2]
  remaining parasite growth % (stronger effect = lower value): 8.79%
[3]
  activity, percent of control: 24.9%
[4]
  remaining proliferation (% of control), lower = more inhibition: 4.06%
[5]
  parasite growth, % of DMSO control: 14.7%
[6]
  parasite growth remaining, % of DMSO control (lower = more inhibition): 52.2%
[7]
  parasite growth, % of control (lower = inhibition): 21%
[8]
  growth, % of control: 5.3%
[9]
  Potency: 5.9 µM (active)
[10]
  cell viability, % of control (lower = more cytotoxic): 147%
[11]
  viability (% of control): 52.7%
[12]
  Potency: inactive
[13]
  Potency: inactive
[14]
  Potency: 18.7 µM (active)
[15]
  Potency: 16.6 µM (active)

## Cc1n[nH]c(C)c1Cc1sc2c(c1C(=O)N1C[C@H](O)CO1)c(=O)n(C)c(=O)n2CC(C)C
[1]
  max response: 4.91% (inactive)
[2]
  remaining parasite growth % (stronger effect = lower value): 111%
[3]
  activity, percent of control: 99.9%
[4]
  remaining proliferation (% of control), lower = more inhibition: 81.9%
[5]
  parasite growth, % of DMSO control: 161%
[6]
  parasite growth remaining, % of DMSO control (lower = more inhibition): 107%
[7]
  parasite growth, % of control (lower = inhibition): 86.3%
[8]
  growth, % of control: 145%
[9]
  Potency: 0.0019 µM (active)
[10]
  cell viability, % of control (lower = more cytotoxic): 109%
[11]
  viability (% of control): 96.6%
[12]
  Potency: inactive
[14]
  Potency: inactive
[15]
  Potency: 0.166 µM (active)
[16]
  Potency: inactive

## Cn1cc(-c2ccc3nnc(C(F)(F)c4ccc5ncccc5c4)n3n2)cn1
[1]
  max response: -4.32% (inactive)
[2]
  remaining parasite growth % (stronger effect = lower value): 40.4%
[3]
  activity, percent of control: 62.2%
[4]
  remaining proliferation (% of control), lower = more inhibition: 17.3%
[5]
  parasite growth, % of DMSO control: 24.5%
[6]
  parasite growth remaining, % of DMSO control (lower = more inhibition): 70.3%
[7]
  parasite growth, % of control (lower = inhibition): 41.1%
[8]
  growth, % of control: 35.2%
[9]
  Potency: 7.43 µM (active)
[10]
  cell viability, % of control (lower = more cytotoxic): 55.7%
[11]
  viability (% of control): 64.2%
[12]
  Potency: inactive
[13]
  Potency: inactive

## CNC(=O)c1ccc(C)c(-n2c(C)cc(OCc3ccc(F)cc3F)c(Br)c2=O)c1
[2]
  remaining parasite growth % (stronger effect = lower value): 91.9%
[3]
  activity, percent of control: 80.8%
[4]
  remaining proliferation (% of control), lower = more inhibition: 52.2%
[5]
  parasite growth, % of DMSO control: 42%
[6]
  parasite growth remaining, % of DMSO control (lower = more inhibition): 84.9%
[7]
  parasite growth, % of control (lower = inhibition): 50.9%
[8]
  growth, % of control: 93.8%
[9]
  Potency: 5.9 µM (active)
[10]
  cell viability, % of control (lower = more cytotoxic): 140%
[12]
  Potency: inactive
[13]
  Potency: inactive
